# Data: the supplement of paper PMC8728848
# Only a selection was taken, and the strongest signals are over-represented in it overall.
# Experiments:
# Test in all cases: glycan array binding signal (z-score within array); higher = stronger binding
# Conditions in all cases: glycan notation: IUPAC condensed, linker removed
# [1] = molecular target: Fuc(a1-2)Gal(b1-3)GlcNAc(b1-3)Gal(b1-4)Glc
# Method in brief: (§1)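 The binding signal is a Z-score computed within each array and averaged over linkers. Arrays of the same protein sequence at different concentrations or buffers were also averaged together. Data originate from 3228 arrays in the Consortium for Functional Glycomics database, kept only where the protein sequence was available.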
# [2] = molecular target: Fuc(a1-2)Gal(b1-4)GlcNAc(b1-3)Gal(b1-4)GlcNAc(b1-3)Gal(b1-4)GlcNAc
# Method in brief: as §1
# [3] = molecular target: Fuc(a1-2)Gal(b1-4)GlcNAc6S
# Method in brief: as §1
# [4] = molecular target: Fuc(a1-2)Gal(b1-4)[Fuc(a1-3)]GlcNAc
# Method in brief: as §1
# [5] = molecular target: Fuc(a1-2)Gal(b1-4)[Fuc(a1-3)]GlcNAc(b1-3)Gal(b1-4)[Fuc(a1-3)]GlcNAc(b1-3)Gal(b1-4)[Fuc(a1-3)]GlcNAc
# Method in brief: as §1
# [6] = molecular target: Fuc(a1-2)Gal6S(b1-4)Glc6S
# Method in brief: as §1
# [7] = molecular target: Fuc(a1-2)[GalNAc(a1-3)]Gal(b1-4)Glc
# Method in brief: as §1
# [8] = molecular target: Fuc(a1-3)[Gal(b1-4)]GlcNAc6S
# Method in brief: as §1
# [9] = molecular target: Fuc(a1-3)[Gal3S(b1-4)]GlcNAc6S
# Method in brief: as §1
# Gal(a1-6)Glc = molecular target: Gal(a1-6)Glc
# Method in brief: as §1
# [10] = molecular target: Gal(b1-4)GlcNAc(b1-3)Gal(b1-4)GlcNAc(b1-3)Gal(b1-4)GlcNAc
# Method in brief: as §1
# Gal3S(b1-3)GalNAc = molecular target: Gal3S(b1-3)GalNAc
# Method in brief: as §1
# Gal3S6S(b1-4)GlcNAc6S = molecular target: Gal3S6S(b1-4)GlcNAc6S
# Method in brief: as §1
# Gal4S6S(b1-4)GlcNAc = molecular target: Gal4S6S(b1-4)GlcNAc
# Method in brief: as §1
# GalNAc(a1-3)GalNAc = molecular target: GalNAc(a1-3)GalNAc
# Method in brief: as §1
# GlcA(b1-3)GlcNAc = molecular target: GlcA(b1-3)GlcNAc
# Method in brief: as §1
# Kdn(a2-3)Gal(b1-3)GlcNAc = molecular target: Kdn(a2-3)Gal(b1-3)GlcNAc
# Method in brief: as §1
# [11] = molecular target: Man(a1-2)Man(a1-2)Man(a1-3)Man
# Method in brief: as §1
# [12] = molecular target: Neu5Ac(a2-3)Gal(b1-3)[Fuc(a1-4)]GlcNAc
# Method in brief: as §1
# Neu5Ac(a2-3)Gal(b1-4)Glc = molecular target: Neu5Ac(a2-3)Gal(b1-4)Glc
# Method in brief: as §1
# [13] = molecular target: Neu5Ac(a2-3)Gal(b1-4)GlcNAc(b1-2)Man(a1-3)[Neu5Ac(a2-6)Gal(b1-4)GlcNAc(b1-2)Man(a1-6)]Man(b1-4)GlcNAc(b1-4)GlcNAc
# Method in brief: as §1
# [14] = molecular target: Neu5Ac(a2-3)Gal(b1-4)GlcNAc(b1-3)Gal(b1-3)GlcNAc
# Method in brief: as §1
# [15] = molecular target: Neu5Ac(a2-3)Gal(b1-4)[Fuc(a1-3)]GlcNAc(b1-3)Gal(b1-4)[Fuc(a1-3)]GlcNAc(b1-3)Gal(b1-4)[Fuc(a1-3)]GlcNAc
# Method in brief: as §1
# [16] = molecular target: Neu5Ac(a2-6)Gal(b1-4)GlcNAc6S
# Method in brief: as §1
# Neu5Ac(b2-6)GalNAc = molecular target: Neu5Ac(b2-6)GalNAc
# Method in brief: as §1
# [17] = molecular target: Neu5Gc(a2-3)Gal(b1-3)[Fuc(a1-4)]GlcNAc
# Method in brief: as §1
# Neu5Gc(a2-3)Gal(b1-4)Glc = molecular target: Neu5Gc(a2-3)Gal(b1-4)Glc
# Method in brief: as §1
binder,measurement,setting,value
"CLC (Homo sapiens), Q9UBD9 (protein) MDLRAGDSWGMLACLCTVLWHLPAVPALNRTGDPGPGPSIQKTYDLTRYLEHQLRSLAGTYLNYLGPPFNEPDFNPPRLGAETLPRATVDLEVWRSLNDKLRLTQNYEAYSHLLCYLRGLNRQAATAELRRSLAHFCTSLQGLLGSIAGVMAALGYPLPQPLPGTEPTWTPGPAHSDFLQKMDDFWLLKELQTWLWRSAKDFNRLKKKMQPPAAAVTLHLGAHGF",glycan array binding signal (z-score),[1],-0.218
same,glycan array binding signal (z-score),[2],-0.886
same,glycan array binding signal (z-score),[3],-0.106
same,glycan array binding signal (z-score),[4],-0.557
same,glycan array binding signal (z-score),[5],0.011
same,glycan array binding signal (z-score),[6],2.23
same,glycan array binding signal (z-score),[7],1.52
same,glycan array binding signal (z-score),[8],-0.923
same,glycan array binding signal (z-score),[9],2.72
same,glycan array binding signal (z-score),Gal(a1-6)Glc,-0.312
same,glycan array binding signal (z-score),[10],-0.565
same,glycan array binding signal (z-score),Gal3S(b1-3)GalNAc,-0.144
same,glycan array binding signal (z-score),Gal3S6S(b1-4)GlcNAc6S,11.1
same,glycan array binding signal (z-score),Gal4S6S(b1-4)GlcNAc,2.49
same,glycan array binding signal (z-score),GalNAc(a1-3)GalNAc,0.257
same,glycan array binding signal (z-score),GlcA(b1-3)GlcNAc,0.215
same,glycan array binding signal (z-score),Kdn(a2-3)Gal(b1-3)GlcNAc,-0.192
same,glycan array binding signal (z-score),[11],0.263
same,glycan array binding signal (z-score),[12],-0.63
same,glycan array binding signal (z-score),Neu5Ac(a2-3)Gal(b1-4)Glc,0.101
same,glycan array binding signal (z-score),[13],0.098
same,glycan array binding signal (z-score),[14],0.852
same,glycan array binding signal (z-score),[15],-0.485
same,glycan array binding signal (z-score),[16],-0.346
same,glycan array binding signal (z-score),Neu5Ac(b2-6)GalNAc,-0.297
same,glycan array binding signal (z-score),[17],-0.279
same,glycan array binding signal (z-score),Neu5Gc(a2-3)Gal(b1-4)Glc,2.45
